This note sets out measurements from PubChem BioAssay AID1347420 (Sanford-Burnham Center for Chemical Genomics, 2020).

Values joined by “and” are separate entries in the source; they are usually repeats but may differ in a detail not shown here. Equal values may be shown once. The whole screen tested about 1,300 compounds, of which about 980 (75%) were called active. Roughly 4% stayed inconclusive and do not appear here. The list shows a part of the results. A number with no mark means an inactive call.

Sequence of Sulfhydryl oxidase 1 (Homo sapiens) (O00391 whole entry, looked up): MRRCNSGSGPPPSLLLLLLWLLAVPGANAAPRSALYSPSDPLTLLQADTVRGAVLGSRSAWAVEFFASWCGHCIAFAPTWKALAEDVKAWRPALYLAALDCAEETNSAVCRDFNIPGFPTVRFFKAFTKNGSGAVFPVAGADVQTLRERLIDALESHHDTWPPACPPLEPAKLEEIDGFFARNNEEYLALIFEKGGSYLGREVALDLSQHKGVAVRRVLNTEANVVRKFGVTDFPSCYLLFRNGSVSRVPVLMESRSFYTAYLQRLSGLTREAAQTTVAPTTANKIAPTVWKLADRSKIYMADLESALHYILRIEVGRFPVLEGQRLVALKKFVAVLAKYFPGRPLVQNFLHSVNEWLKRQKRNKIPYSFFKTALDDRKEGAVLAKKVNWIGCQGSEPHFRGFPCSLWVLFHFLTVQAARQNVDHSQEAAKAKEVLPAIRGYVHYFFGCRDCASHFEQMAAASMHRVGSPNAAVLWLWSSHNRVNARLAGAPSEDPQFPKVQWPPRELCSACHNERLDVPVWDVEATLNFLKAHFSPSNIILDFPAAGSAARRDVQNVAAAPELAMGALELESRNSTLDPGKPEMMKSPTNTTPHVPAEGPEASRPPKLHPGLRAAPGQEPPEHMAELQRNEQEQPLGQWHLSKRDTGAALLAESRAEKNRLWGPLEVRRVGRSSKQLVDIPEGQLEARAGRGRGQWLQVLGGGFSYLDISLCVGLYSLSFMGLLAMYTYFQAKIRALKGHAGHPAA

The assay has as its target Sulfhydryl oxidase 1 (Homo sapiens) (UniProt O00391). Description: inhibition of human sulfhydryl oxidase QSOX1 – biochemical, HyperBlu H2O2 luminescence, HTS, primary screen (AID 1347420). Further: values above 100% were filed as inconclusive. To be noted: recombinant QSOX1, HyperBlu H2O2 luminescence, at 12.5 µM, stronger effect = higher value; active = any value above zero unless noted.
In the case of `O=C(Cc1ccc(Cl)c(Cl)c1)N1CCCCC1CN1CCCC1` (centres undefined), the inhibition (commonly the relative decrease from the control value, in per cent) was 2.1% (active).
Then `c1ccc(CCCN2CCN(CCOC(c3ccccc3)c3ccccc3)CC2)cc1`, with -3%.
Then `CCn1cnc2c(Nc3cccc(Cl)c3)nc(N[C@@H]3CCCC[C@@H]3N)nc21`, with 10.8% (active).
Then `CNc1ccc2oc(C[C@H]3O[C@@]4(CC[C@H]3C)O[C@H]([C@H](C)C(=O)c3ccc[nH]3)[C@H](C)C[C@H]4C)nc2c1C(=O)O`, with 30.5% [setting not given] (active); and `CN1CCc2cc(O)cc3c2[C@H]1Cc1ccc(O)c(O)c1-3`, with 94% (active).
Regarding `Cc1o[nH]c(=O)c1CC(N)C(=O)O` (centres undefined), the inhibition is 11.9% (active).
Take `NC(=NCCC[C@H](N)C(=O)O)N[N+](=O)[O-]`: the inhibition is 7.4% (active).
Then `O=C(O)c1nn(Cc2ccc(Cl)cc2Cl)c2ccccc12`, with -13% [setting not given]; and `O=C(O)CCCc1ccc(N(CCCl)CCCl)cc1`, with 18% [setting not given] (active).
Then `CCCN1CCC[C@H](c2cccc(O)c2)C1`, with 10.7% (active); and `CC[C@@]1(O)C(=O)OCc2c1cc1n(c2=O)Cc2cc3ccccc3nc2-1`, with 17.6% [setting not given] (active); and `OCc1cnc[nH]1`, with 3.5% (active).
Then `COc1ccc(CNC(=O)/C=C/c2ccc3[nH]cc(CCN(C)C)c3c2)cc1`, with 4.8% [setting not given] (active); and `Fc1ccc(C(OCCN2CCN(CCCc3ccccc3)CC2)c2ccc(F)cc2)cc1`, with 14.6% (active); and `CC(Cc1ccc(OCC(=O)O)cc1)NCC(O)c1cccc(Cl)c1` (centres undefined), with 10.8% (active).
On to `CC(C)=CCOc1c2occc2cc2ccc(=O)oc12`, for which the inhibition was 31.6% [setting not given] (active).
Regarding `CCCN(CCC)C1CCc2cccc(O)c2C1` (centres undefined), the inhibition was 5.5% (active).
Then `O=S1(=O)N(CCN2CC=C(c3c[nH]c4cc(F)ccc34)CC2)c2cccc3c2N1CCC3`, with 25.1% (active); and `COc1ccccc1N1CCNCC1`, with -0.1% [setting not given].
Then `S=C(NC1CCCCC1)N1CCC(c2cnc[nH]2)CC1`, with 4.8% (active).
Then `NNC(=O)c1ccc(O)cc1`, with 3.3% (active); and `CC(N)Cc1c[nH]c2ccc(OCc3cccs3)cc12` (centres undefined), with -4.1% [setting not given].
As to `COC(=O)C1=CCCN(C)C1`, the inhibition was 0.6% [setting not given] (active).
For the compound `Cn1cnc(CCN)c1`, the inhibition is 10.9% (active).
Next, `CC(C)[C@H]1CN[C@H](C(=O)O)[C@H]1CC(=O)O`: 23.9% (active); `CC(C)Oc1cccnc1N(C)C1CCN(Cc2ccccc2)CC1`: 7% (active).
On to `CC(Cc1ccc(O)cc1)NCC(O)c1cc(O)cc(O)c1` (centres undefined), for which the inhibition is 15% [setting not given] (active).
Then `COc1cc(C(O)CN)ccc1O` (centres undefined), with 20.7% (active).
Then `Cc1[nH]c2ccc(O)cc2c1CCN`, with 79.3% [setting not given] (active); and `CCCN(CCC)CCc1c[nH]c2ccc(C(N)=O)cc12`, with -6.2% [setting not given]; and `O=c1[nH]c2ccccc2n1C1CCN(CCCC(c2ccc(F)cc2)c2ccc(F)cc2)CC1`, with -0.3% [setting not given].
Then `CC(NC(C)(C)C)C(=O)c1cccc(Cl)c1` (centres undefined), with 0.2% [setting not given] (active); and `N=C(N)c1ccc(CS(=O)(=O)F)cc1`, with 7.2% (active).
For the compound `CC(N)Cc1c[nH]c2ccc(O)cc12` (centres undefined), the inhibition is 79% [setting not given] (active).
Next, `C[C@@H](N)Cc1cnc[nH]1`: 21.1% (active).
Regarding `CCCN1CCO[C@@H]2c3cc(O)ccc3OC[C@H]21`, the inhibition is 27.5% (active).
Next, `C[Se]C[C@H](N)C(=O)O`: -0.1%; `c1ccc2cc(CC3=NCCN3)ccc2c1`: 11% [setting not given] (active); `c1ccc2c(c1)OCC(C1=NCCN1)O2` (centres undefined): 3.2% (active).
Next, `CC(C)NP(=O)(NC(C)C)OP(=O)(NC(C)C)NC(C)C`: -1.6%; `Oc1ccc2c3c1O[C@H]1c4oc5ccccc5c4C[C@@]4(O)C(C2)N(CC2CC2)CCC314` (some centres undefined): 18.4% [setting not given] (active).
Take `Cc1ncc(CNC(=O)N(CCCl)N=O)c(N)n1`: the inhibition is 13.2% (active).
For `COC(=O)[C@@H](N)CCCN=C(N)N[N+](=O)[O-]`, the inhibition was -8.2%.
Next, `COc1ccc2c(c1)C13CCCCC1C(C2)N(C)CC3` (centres undefined): 11.3% [setting not given] (active); `CCCN1CC[C@@H]2c3cc(O)ccc3CC[C@@H]21`: 18.3% (active).
As to `COc1ccc2c(c1OC)C(=O)O[C@H]2[C@@H]1c2cc3c(cc2CCN1C)OCO3`, the inhibition was 12.6% (active).
Regarding `CCCN1CCC[C@@H]2Cc3[nH]ncc3C[C@H]21`, the inhibition was 5.1% (active).
Next, `Cn1c(CCCC(=O)O)nc2cc(N(CCCl)CCCl)ccc21`: 87% (active); `CN1CCc2cccc(Cl)c2CC1`: 1.7% (active).
Then `COC[C@H]1OC(=O)c2coc3c2[C@@]1(C)C1=C(C3=O)C2CCC(=O)[C@@]2(C)C[C@H]1OC(C)=O` (some centres undefined), with 49.7% (active); and `CC(=O)c1c(O)c(C)c(O)c(Cc2c(O)c3c(c(C(=O)/C=C/c4ccccc4)c2O)OC(C)(C)C=C3)c1O`, with 59.1% (active).
Next, `CN1C2CCC1CC(OC(=O)c1cc(Cl)cc(Cl)c1)C2` (centres undefined): 5.4% (active).
As to `CC1=NN=C(c2ccc(N)cc2)c2cc3c(cc2C1)OCO3`, the inhibition was 11% (active).
Then `CS(=N)(=O)CC[C@H](N)C(=O)O` (some centres undefined), with -10.8%; and `CCCN(CCC)[C@@H]1CCc2cccc(O)c2C1`, with 2.9% (active).
With `NC(=O)c1ccc(OCC(O)CN2CC=C(c3ccc(F)cc3)CC2)cc1` (centres undefined), the inhibition was -3.1%.
Then `NCCc1ccc(S(=O)(=O)F)cc1`, with 22.8% (active).
Then `NCC(CP(=O)(O)O)c1ccc(Cl)cc1` (centres undefined), with -10.6%.
Regarding `CCCN1CCC[C@@H](c2cccc(O)c2)C1`, the inhibition was 25.8% (active).
In the case of `C#CCOC(=O)C1=CCCN(C)C1`, the inhibition is 17.9% (active).
Then `NCCc1c[nH]c2ccc(C(N)=O)cc12`, with 26.8% (active).
As to `CC(C)(C)NCC(O)c1ccccc1Cl` (centres undefined), the inhibition was 6.8% (active).
Then `CCNC(=O)[C@H]1O[C@@H](n2cnc3c(N)ncnc32)C(O)[C@H]1O` (some centres undefined), with 1.2% (active).
In the case of `O=[N+]([O-])c1ccc2nc(N3CCNCC3)ccc2c1`, the inhibition was 15.5% (active).
Next, `O=C(O)Cc1cnc[nH]1`: 5.5% (active).
With `NC(=O)CN1CC(O)CC1=O` (centres undefined), the inhibition is 15.4% [setting not given] (active).
Take `C=CCN1C[C@@H](C)N([C@H](c2ccc(C(=O)N(CC)CC)cc2)c2cccc(OC)c2)C[C@@H]1C`: the inhibition is 7.5% (active).
Consider `CCC1(C2=NCCN2)Cc2ccccc2O1` (centres undefined), for which the inhibition is 0.3% (active).
In the case of `NC(=O)CN1CCCC1=O`, the inhibition was 1% [setting not given] (active).
Then `NC1CC1c1ccccc1` (centres undefined), with 14.9% (active).
Next, `CCCn1c(=O)c2[nH]c(C3CCCC3)nc2n(CCCOC(=O)c2ccc(S(=O)(=O)F)cc2)c1=O`: 10.4% (active); `NCC(CC(=O)O)c1ccc(Cl)cc1` (centres undefined): 0% [setting not given]; `CC(=O)OCC1=C(C(=O)O)N2C(=O)[C@@H](NC(=O)CCC[C@@H](N)C(=O)O)[C@H]2SC1`: -10.7%.
Then `O=[N+]([O-])c1cc(O)c(O)c([N+](=O)[O-])c1`, with 84.7% (active).
With `COc1ccc2c(c1)c(CCN1CCOCC1)c(C)n2C(=O)c1cccc(Cl)c1Cl`, the inhibition was -15.7%.
For the compound `CCCCCCC(C)(C)c1ccc([C@@H]2C[C@H](O)CC[C@H]2CCCO)c(O)c1`, the inhibition is 3.2% [setting not given] (active).
Take `O=C1C=CC(=O)C=C1`: the inhibition was 16.8% (active).
In the case of `CCN1C[C@@]2(COC)C3[C@@H](OC)C4[C@@H]1C3([C@@H]1C[C@@]3(O)[C@H](OC(=O)c5ccccc5)[C@@H]1[C@]4(OC(C)=O)[C@@H](O)[C@@H]3OC)[C@H](OC)C[C@H]2O`, the inhibition was 4.1% (active).
Then `O=C1CC[C@@]2(O)C3Cc4ccc(O)c5c4C2(CCN3CC2CC2)[C@H]1O5` (some centres undefined), with 16.8% [setting not given] (active); and `CCCn1c(C)c(C(=O)c2ccc3ccccc3c2)c2ccccc21`, with -8.8% [setting not given]; and `NCC(O)c1ccc(O)cc1` (centres undefined), with 20.3% [setting not given] (active).
Then `C[C@]12N[C@H](Cc3ccccc31)c1ccccc12`, with -13.1% [setting not given].
As for `CCCN(CCC)[C@@H]1CCc2ccc(O)cc2C1`, the inhibition is 10.7% (active).
Then `CC(C)(O)[C@@H]1[C@H]2OC(=O)[C@@H]1[C@]1(O)C[C@H]3O[C@]34C(=O)O[C@H]2[C@]14C` (tested in a mixture with another compound), with 14.8% (active).
Next, `N[C@@H](CCl)C(=O)O`: 8.8% (active); `O=P1(N(CCCl)CCCl)NCCCO1` (centres undefined): -3.8%.
Then `CCN(CCCl)Cc1ccccc1Br`, with 18% (active); and `NC(N)=NOCCC(N)C(=O)O` (centres undefined), with 8.2% (active); and `NN=C(N)N`, with 17.9% (active) and 6.7% (active).
`Cc1c(C(=O)c2cccc3ccccc23)c2cccc3c2n1[C@H](CN1CCOCC1)CO3`: the inhibition is -2.1% [setting not given].
Regarding `Cc1cccc(C)c1NC(=O)CN1CCCC1=O`, the inhibition is 13.4% [setting not given] (active).
Then `CCS(=O)(=O)Nc1cccc(C(=C2CCCCC2)c2cnc[nH]2)c1`, with 14.3% (active); and `C=CCN1CC[C@]23CCCCC2[C@H]1Cc1ccc(O)cc13` (some centres undefined), with 6% [setting not given] (active); and `CC(N)c1cccc(Cl)c1Cl` (centres undefined), with -1%.
Next, `Cc1ncsc1CCCl`: 12.9% (active).
Regarding `CC12CCC3C(CCC4=C(O)C(=O)CCC43C)C1CCC2=O` (centres undefined), the inhibition was 1.5% [setting not given] (active).
Next, `Oc1ccc2c3c1O[C@H]1c4[nH]c5ccccc5c4C[C@@]4(O)C(C2)N(CC2CC2)CCC314` (some centres undefined): 63.8% [setting not given] (active).
Consider `NCC1(CC(=O)O)CCCCC1`, for which the inhibition was 4.2% [setting not given] (active).
For the compound `COc1ccc2[nH]cc(CCN)c2c1`, the inhibition was -0.1% [setting not given].
